According to paper PMC7819943, “Rice protein-binding microarrays: a tool to detect cis-acting elements near promoter regions in rice”:
Whole data set: some 35,000 sequences, median “fluorescence intensity (a.u.)” near 10,000, cut for the highest 2% near 52,000. This is one part of a sample in which the highest values are shown more often than they occur.

The sequences below were run against T1, OsWOX13 (Oryza sativa, UniProt Q5QMM3 1-267) (assay: protein-binding microarray (RPBM); PBS, 2% BSA, 51.3 ng/ul salmon testes DNA, 50 uM zinc acetate, 200 nM TF, 25 C, 1 h; high values mean tight binding). Details: protein: recombinant; tags: N-terminal polyhistidine and DsRed monomer fusion (pET32a); label: CyDye5-dUTP incorporated in the synthesized complementary strand; 3' TTTTT single-stranded linker to array surface; dsDNA, one strand shown.
T1 sequence: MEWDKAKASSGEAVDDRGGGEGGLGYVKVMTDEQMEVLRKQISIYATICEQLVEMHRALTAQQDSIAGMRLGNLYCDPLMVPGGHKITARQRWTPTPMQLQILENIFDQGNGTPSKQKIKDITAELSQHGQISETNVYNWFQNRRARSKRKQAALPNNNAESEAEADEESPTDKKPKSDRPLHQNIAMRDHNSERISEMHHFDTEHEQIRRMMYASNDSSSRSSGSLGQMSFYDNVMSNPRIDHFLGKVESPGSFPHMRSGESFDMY
Method in brief: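 Transcription factors, each fused N-terminally to a polyhistidine tag and DsRed, were expressed in E. coli BL21-CodonPlus and purified on Ni–NTA. A custom Agilent array was made double-stranded by primer extension with Cy5-dUTP and blocked with 2% BSA. It was incubated with 200 nM protein in PBS, 2% BSA, salmon testes DNA and 50 µM zinc acetate at 25 °C for 1 h, then washed. The binding signal is per-feature fluorescence intensity (arbitrary units) read on an Axon 4000B scanner.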
With “ATAAATTACTTTTCGTTTGCAAATATGCTGTTTGAATAAGCGGAGTCACCTAGTGCAG” the binding signal was 13300 fluorescence intensity (a.u.). In the case of “ATATAGTTACCAAAATTTGACAGCAAACTAAATGTAGCCACGGAGTCACCTAGTGCAG”, the binding signal is reported as 7890 fluorescence intensity (a.u.). For “TTGATTGCGAATGATTGGAGCTGGTTGCTGTTGCTAGATCCGGAGTCACCTAGTGCAG”, the binding signal was 57800 fluorescence intensity (a.u.). “TCTGGGTGATTTGTTGCAAAAGAATATTTTAATTCACTGCCGGAGTCACCTAGTGCAG” was tested, and the binding signal was 14000 fluorescence intensity (a.u.). For “GTTTAATGATAAATCTAGTAATATTAATTTTACATGATTGCGGAGTCACCTAGTGCAG”, the binding signal was 25600 fluorescence intensity (a.u.). With “GTTTAGGACCTTTGATTTGTTGGTGACAGAACCCAAGGCGCGGAGTCACCTAGTGCAG” the binding signal was 6360 fluorescence intensity (a.u.). “AAGTGATTGAAATTTAATTCATGATCCTAAACCATACAACCGGAGTCACCTAGTGCAG” was tested, and the binding signal was 53200 fluorescence intensity (a.u.). In the case of “GTGACTGATTGACAGTATCAACCATCTAGTGTTAAGATAGCGGAGTCACCTAGTGCAG”, the binding signal is reported as 52800 fluorescence intensity (a.u.). In the case of “TCTGACCATTATTAATTTCTAGCAACTAGCAATTTTGTGCCGGAGTCACCTAGTGCAG”, the binding signal is reported as 6120 fluorescence intensity (a.u.). For “TTAATTCTATCTAGTAGTAGAGTTAGTTATTTATATATTACGGAGTCACCTAGTGCAG”, the binding signal was 5310 fluorescence intensity (a.u.). For “TGGGATAATTAACTCGTAATGATCCCCAAATGCGTGCGTACGGAGTCACCTAGTGCAG”, the binding signal was 28300 fluorescence intensity (a.u.). For “TACTCTGATTTTGTCCATTACCAGCTGCAAATGGACCAGCCGGAGTCACCTAGTGCAG”, the binding signal was 19300 fluorescence intensity (a.u.). “ATTTGAAATTTAAATTTTAGCTTTTGCTTTAGTTTATTTGCGGAGTCACCTAGTGCAG” was tested, and the binding signal was 8720 fluorescence intensity (a.u.). In the case of “GGTCCTAATTGACAAATCCACAGAAGTAGTACTCCAGGAGCGGAGTCACCTAGTGCAG”, the binding signal is reported as 53000 fluorescence intensity (a.u.). “TAAAATTGCATGTGATCATTTTGTAAGCTAAACTTTTATTCGGAGTCACCTAGTGCAG” was tested, and the binding signal was 11600 fluorescence intensity (a.u.). With “CATAATTAGCGGTTGATTACTGTAGCATCACTGTAACAAACGGAGTCACCTAGTGCAG” the binding signal was 29600 fluorescence intensity (a.u.). In the case of “AATGAATTTAGATAGATATATATATCTAGATTCATTAGCACGGAGTCACCTAGTGCAG”, the binding signal is reported as 7940 fluorescence intensity (a.u.). With “GTTGAAGGATCTGGATGATTAGACGAGCGATGGATCAGGTCGGAGTCACCTAGTGCAG” the binding signal was 3720 fluorescence intensity (a.u.). With “TGCTTTTCATGTTTATTGATTTAGGCGCACCTGTTCTGTTCGGAGTCACCTAGTGCAG” the binding signal was 3190 fluorescence intensity (a.u.). In the case of “AGGGTGATTGACAGGTGGGTCCATCCCCTCACATGCCAGGCGGAGTCACCTAGTGCAG”, the binding signal is reported as 64800 fluorescence intensity (a.u.). “TAAGCTAATTTGACCGCTGAAAGTGATGGAAAGCAAGCAACGGAGTCACCTAGTGCAG” was tested, and the binding signal was 4480 fluorescence intensity (a.u.). For “AATTTAATTAATGACAAATATAATTAGCTCTCTATCCAGGCGGAGTCACCTAGTGCAG”, the binding signal was 55500 fluorescence intensity (a.u.). In the case of “AGATACTTAATTAGTGTCTTCTATAAGCAAAGGTCAGGAACGGAGTCACCTAGTGCAG”, the binding signal is reported as 11300 fluorescence intensity (a.u.). In the case of “TACCCATCACCAAAATTACCATAAACACAACATACTTAGGCGGAGTCACCTAGTGCAG”, the binding signal is reported as 4380 fluorescence intensity (a.u.). With “AATAGATTGATTGATTGATTGAATAATATAGATAGATTGACGGAGTCACCTAGTGCAG” the binding signal was 64400 fluorescence intensity (a.u.). With “GATACTAATTATAAATATTAAGTGTAGACTATTAATAAAACGGAGTCACCTAGTGCAG” the binding signal was 6430 fluorescence intensity (a.u.). For “CTTTAATTTCTTCTTCTTTTCCACATATAATAATAATATACGGAGTCACCTAGTGCAG”, the binding signal was 4030 fluorescence intensity (a.u.). For “CATCTGGCGATTGCATATTAATTTGCATGGCGAAGCTTCCCGGAGTCACCTAGTGCAG”, the binding signal was 5830 fluorescence intensity (a.u.). With “GGAGGGAGTAGAATAATGATTGATTTAAGTTAATACTAGCCGGAGTCACCTAGTGCAG” the binding signal was 23500 fluorescence intensity (a.u.). In the case of “CTCATTAATCTTGCTCATTAATCTTGCAATTAATCCAGAACGGAGTCACCTAGTGCAG”, the binding signal is reported as 4900 fluorescence intensity (a.u.). “TCTTGTAATTATTCTATGTTTAATACTCTAAATTAGCATCCGGAGTCACCTAGTGCAG” was tested, and the binding signal was 20000 fluorescence intensity (a.u.). In the case of “TCTCGCTTCTGCCACTGCTGGCTGTGCTGCTTCCCTAGCTCGGAGTCACCTAGTGCAG”, the binding signal is reported as 65100 fluorescence intensity (a.u.). “ATTAATCGCTAATTAGGATAATTAATCACTAATTAGTATTCGGAGTCACCTAGTGCAG” was tested, and the binding signal was 43700 fluorescence intensity (a.u.). With “CTCATGATTTACGGCTGCTGGCCGCCGGGCTATTTAACCACGGAGTCACCTAGTGCAG” the binding signal was 10900 fluorescence intensity (a.u.). With “TCACAAAATAATTAACTTTAAAATTAAATTTTAGCAGCAGCGGAGTCACCTAGTGCAG” the binding signal was 15100 fluorescence intensity (a.u.). “CTAGTAATTACAAACATTGGAACTGAGTTTTGGTTGGGGTCGGAGTCACCTAGTGCAG” was tested, and the binding signal was 23800 fluorescence intensity (a.u.). For “TTATTAGATTGACTATAGATAAATTAGATAAATTGGAGTTCGGAGTCACCTAGTGCAG”, the binding signal was 53600 fluorescence intensity (a.u.). With “TTTAACATTTCCCCTTATAATTTTACCAAATCACTATGTTCGGAGTCACCTAGTGCAG” the binding signal was 4600 fluorescence intensity (a.u.). In the case of “GTTATGTAATTAAAACGTTGTTTTCTTCTAATATATTGTCCGGAGTCACCTAGTGCAG”, the binding signal is reported as 7150 fluorescence intensity (a.u.). “CTAAGCTGTGATTTCTTTTCTTTATGTCACCACCTCCAAACGGAGTCACCTAGTGCAG” was tested, and the binding signal was 3460 fluorescence intensity (a.u.). For “CTAGATTGATCGAAATCCGTCAAGTTCATGAACCGTTAAGCGGAGTCACCTAGTGCAG”, the binding signal was 54400 fluorescence intensity (a.u.). In the case of “TAGATGAGTTAAATATAATTATTTGTATGTTTTAATAAATCGGAGTCACCTAGTGCAG”, the binding signal is reported as 3630 fluorescence intensity (a.u.).
